Inconclusive results are not listed. Activity calls are given as the source filed them. Calls come from the whole dose curve; as a rule, active = well fitted inhibition curve with a large enough effect; inconclusive = small, poorly fitted or top-dose-only effect; inactive = flat fitted curve, though single readings scatter.
Experiment: P-glycoprotein substrates identified in KB-8-5-11 adenocarcinoma cell line, qHTS therapeutic library screen (AID 1346987); note: nearly all actives have a fitted effect of over 65% in size
Conditions: KB-8-5-11 (P-gp overexpressing) viability, CellTiter-Glo, 72 h; series mostly up to 44.5 µM; activity change, negative = cytotoxicity: at the top concentration
Text: The ATP-binding cassette transporters P-glycoprotein (P-gp) is known to limit brain penetration of many chemotherapy drugs. […] As such, we developed a high-throughput screen (HTS) to identify substrates of P-gp from a series of chemical libraries including the National Center for Advancing Translational Sciences Pharmaceutical Collection NPC, 2,816 compounds), testing a total of 10,804 compounds, most of which have known mechanisms of action. We used the CellTiter-Glo viability assay to test library compounds against the parental KB-3-1 human cervical adenocarcinoma cell line and the colchicine-selected sub-line KB-8-5-11 that over-expresses P-gp. KB-8-5-11 cells were also tested in the presence of a P-gp inhibitor (tariquidar) to assess reversability of transporter-mediated resistance. Of the tested compounds, a total of 90 P-gp substrates were identified including 55 newly identified P-gp substrates. Substrates were confirmed using an orthogonal killing assay against HEK-293 cells transfected with P-gp. As exemplars, we confirmed that […] (cyclin-dependent kinase inhibitor); AT9283, (Janus kinase 2/3 inhibitor); ispinesib (kinesin spindle protein inhibitor); gedatolisib (PKI-587, phosphoinositide 3-kinase/mammalian target of rampamycin inhibitor); GSK-690693 (AKT inhibitor); and KW-2478 (heat shock protein 90 inhibitor) were substrates , and direct ATPase stimulation was assessed. ABCG2 was also found to confer high levels of resistance to AT9283, GSK-690693 and gedatolisib, while ispinesib, AT7519 and KW-2478 were weaker substrates.
The HeLa derivative cell line, KB-3-1, and its colchicine-selected, P-gp-overexpressing subline, KB-8-5-11 were maintained in DMEM with 10% FCS and Pen/Strep with glutamine at 37 degree C in 5% CO2. For KB-8-5-11 cells, colchicine was added to the medium at a concentration of 100 ng/mL. HEK-293 cells transfected with empty vector (pcDNA) or vector containing human ABCB1 (MDR-19) or ABCG2 (R-5) have been described previously (Robey, Lin, Qiu, Chan & Bates, 2011) and were maintained in EMEM supplemented with 10% FCS, Pen/Strep and glutamine with 2 mg/ml G418 to select for the expression of the transporter. Cultures were confirmed to be free of mycoplasma infection using the MycoAlert Mycoplasma Detection Kit (Lonza, Walkersville, MD). For the screen, assay medium was identical to culture medium except for KB-8-5-11 where colchicine was excluded from the medium.
All cell lines were plated into 1536-well plates at 500 cells/well in 5 uL media. Compounds were then pinned in dose-response using a 1536-head pin tool (Kalypsis, San Diego, CA) and plates were incubated at 37 degree C in 5% CO2 for an additional 72 h. CellTiter-Glo reagent (Promega) was dispensed into the wells, incubated for 5 min and luminescence was read on a ViewLux instrument (Perkin-Elmer). Cytotoxic compounds were defined as those that yielded a curve class of -1.1, -1.2, -2.1, -2.2, -2.3, or -2.4, a maximum response of >50% and an AC50 of < 10 uM. Cherry-picked hits from screening analysis were tested with both the KB pair of cell lines, and the pcDNA (empty vector control) and MDR-19 (P-gp overexpressing) pair were tested, in the absence and presence of tariquidar.
% is set by controls: 0 for no effect and ±100 for the full control effect; potency is the fitted concentration of half-maximal effect.

| Compound | activity change, negative = cytotoxicity | Potency | outcome |
| --- | --- | --- | --- |
| C1CCc2nnnn2CC1 | 2.15% (inactive) |  |  |
| CC(C)(C)CC(C)(C)c1ccc(OCCOCC[N+](C)(C)Cc2ccccc2)cc1 |  | inactive |  |
| CCCCS(=O)(=O)N[C@@H](Cc1ccc(OCCCCC2CCNCC2)cc1)C(=O)O |  | inactive |  |
| CCCC1O[C@@H]2C[C@H]3[C@@H]4CCC5=CC(=O)C=C[C@]5(C)[C@H]4[C@@H](O)C[C@]3(C)[C@]2(C(=O)CO)O1 (stereo not given in full) | -4.07% (inactive) |  |  |
| Cc1c(C(N)=O)cc([N+](=O)[O-])cc1[N+](=O)[O-] | -17.3% (inactive) |  |  |
| CC(C)(C)NC(=O)[C@@H]1CN(Cc2cccnc2)CCN1C[C@@H](O)C[C@@H](Cc1ccccc1)C(=O)N[C@H]1c2ccccc2C[C@H]1O |  |  | inactive |
| O=C(O)CNC(=O)c1ccccc1 | -7.9% (inactive) |  |  |
| CC[N+](CC)(CCNC(=O)C(=O)NCC[N+](CC)(CC)Cc1ccccc1Cl)Cc1ccccc1Cl | -1.49% (inactive) |  |  |
| Cc1cc(N)c2cc(NC(=O)Nc3ccc4nc(C)cc(N)c4c3)ccc2n1 | -5.99% (inactive) |  |  |
| Oc1cc(O)c2c(c1)O[C@H](c1ccc(O)c(O)c1)[C@H](O)C2 | 1.27% (inactive) |  |  |
| CC1(C)O[C@@H]2[C@@H](CO[C@@]3(COS(N)(=O)=O)OC(C)(C)O[C@@H]23)O1 | -8.32% (inactive) |  |  |
| N[C@@H](Cc1cnc[nH]1)C(=O)O | -0.518% (inactive) |  |  |
| Cc1cc(=O)n(-c2ccccc2)n1C | 16% (inactive) |  |  |
| O=c1[nH]c(=O)n([C@H]2CCCO2)cc1F | -2.7% (inactive) |  |  |
| Nc1ccc(/C=C/c2ccc(N)cc2S(=O)(=O)O)c(S(=O)(=O)O)c1 | 6.97% (inactive) |  |  |
| NC[C@H]1O[C@H](O[C@H]2[C@H](O[C@@H]3O[C@H](CO)[C@@H](O)[C@H]3O)C(O)[C@H](N)C[C@@H]2N)[C@H](N)[C@@H](O)[C@@H]1O (stereo not given in full) | -6.78% [at 17.3 µM] (inactive) |  |  |
| CC1(C)O[C@@H]2C[C@H]3[C@@H]4C[C@H](F)C5=CC(=O)CC[C@]5(C)[C@H]4[C@@H](O)C[C@]3(C)[C@]2(C(=O)CO)O1 | -12.6% [at 17.3 µM] (inactive) |  |  |
| COc1c2occc2c(OC)c2c(=O)cc(C)oc12 | -1.19% [at 17.3 µM] (inactive) |  |  |
| O=C1c2ccccc2C(=O)C1c1ccccc1 | -10.8% [at 17.3 µM] (inactive) |  |  |
| OC[C@H]1O[C@H](O[C@]2(CCl)O[C@H](CCl)[C@@H](O)[C@@H]2O)[C@H](O)[C@@H](O)[C@H]1Cl |  |  | inactive |

| Compound | activity change, negative = cytotoxicity | Potency | outcome |
| --- | --- | --- | --- |
| CC(C)COC(=O)OCN1C(=O)CN(CCN2CC(=O)N(COC(=O)OCC(C)C)C(=O)C2)CC1=O | 2.39% (inactive) |  |  |
| CN1CCC(=C2c3ccccc3Sc3ccccc32)CC1 |  | 9.2 µM (active) |  |
| Oc1ccc(O)cc1 | -15.2% (inactive) |  |  |
| CC(C)N=C(N)/N=C(\N)Nc1ccc(Cl)cc1 | 3.05% [at 17.3 µM] (inactive) |  |  |
| CN1CCN(C(c2ccccc2)c2ccccc2)CC1 |  | inactive |  |
| Cc1c(N(C)CS(=O)(=O)O)c(=O)n(-c2ccccc2)n1C | 7.4% [at 17.3 µM] (inactive) |  |  |
| CCOC(=O)OC(C)OC1=C(C(=O)Nc2ccccn2)N(C)S(=O)(=O)c2ccccc21 (stereo not given) | -17.9% (inactive) |  |  |
| CCC(NC(C)C)C(O)c1ccc(O)c(O)c1 (stereo not given) | 1.38% (inactive) |  |  |
| CN1CCC[C@@H]1c1cccnc1 | -0.554% (inactive) |  |  |
| CN(C)CCCOc1nn(Cc2ccccc2)c2ccccc12 | -22.3% [at 17.3 µM] (inactive) |  |  |
| CC(C)COC(=O)c1ccc(N)cc1 | -9.64% (inactive) |  |  |
| O=C1CCC(c2ccc(-n3ccnc3)cc2)=NN1 |  | 1.46 µM (active) |  |
| Cc1cc2c(cc1CC(=O)c1sccc1S(=O)(=O)Nc1onc(C)c1Cl)OCO2 |  |  | inactive |
| COc1cc2c(cc1OC)C(C(C(=O)N(CCc1ccc(OC)c(OC)c1OC)CCc1ccc(OC)c(OC)c1OC)c1ccccc1)=NCC2 (stereo not given) |  | 9.2 µM (active) |  |
| Cc1onc(-c2c(Cl)cccc2Cl)c1C(=O)N[C@@H]1C(=O)N2[C@@H]1SC(C)(C)[C@@H]2C(=O)O |  | inactive |  |
| Cc1ccc(Nc2c(F)cccc2Cl)c(CC(=O)O)c1 |  | inactive |  |
| CC(=O)Oc1ccc2c(c1)CC[C@@H]1[C@@H]2CC[C@]2(C)[C@@H](O)CC[C@@H]12 |  | 5.17 µM (active) |  |
| CCOC(=O)c1cccc(N)c1 | 0.468% (inactive) |  |  |
| O=C(CCN1CCC(c2ccccc2)C1)c1ccc2c(c1)OCCO2 (stereo not given) | -5.27% (inactive) |  |  |
| C[C@]12C=CC(=O)C=C1CC[C@@H]1[C@@H]2[C@@H](O)C[C@@]2(C)[C@H]1CC[C@]2(O)C(=O)CO | -5.74% (inactive) |  |  |

— PubChem BioAssay (NCATS)
